Values joined by “and” are separate entries in the source; they are usually repeats but may differ in a detail not shown here. Equal values may be shown once. Inconclusive results are not listed. Where a structure was tested more than once in an assay, its records may differ in their call. Active and inactive are the calls of the source. How the source made its calls, unless noted: active means hit-call score of the fitted dose curve at least 0.9, where 1 is the maximum; inactive means score below 0.9.
Assays:
[1] = ATG_PBREM_CIS: Attagene CIS-FACTORIAL HepG2 Assay for human Phenobarbital-responsive Enhancer Module (PBREM) (AID 2282955); conditions: HepG2 PBREM cis-reporter, Attagene multiplexed transcription; actives raise or lower the signal
How it was run: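 Cells were transfected with cis-element reporter units and treated for 24 h, after which RNA was extracted and reporter transcripts measured by RT-PCR and capillary electrophoresis.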

[2] = target: Paired box protein Pax-6 (Homo sapiens) (UniProt P26367); experiment: ATG_Pax6_CIS: Attagene CIS-FACTORIAL HepG2 Assay for human Paired Box 6 (PAX6) (AID 2282956); conditions: HepG2 CIS-FACTORIAL PAX6 reporter transcription, RNA readout; actives raise or lower the signal
Paired box protein Pax-6 (Homo sapiens), sequence (P26367 whole entry, looked up): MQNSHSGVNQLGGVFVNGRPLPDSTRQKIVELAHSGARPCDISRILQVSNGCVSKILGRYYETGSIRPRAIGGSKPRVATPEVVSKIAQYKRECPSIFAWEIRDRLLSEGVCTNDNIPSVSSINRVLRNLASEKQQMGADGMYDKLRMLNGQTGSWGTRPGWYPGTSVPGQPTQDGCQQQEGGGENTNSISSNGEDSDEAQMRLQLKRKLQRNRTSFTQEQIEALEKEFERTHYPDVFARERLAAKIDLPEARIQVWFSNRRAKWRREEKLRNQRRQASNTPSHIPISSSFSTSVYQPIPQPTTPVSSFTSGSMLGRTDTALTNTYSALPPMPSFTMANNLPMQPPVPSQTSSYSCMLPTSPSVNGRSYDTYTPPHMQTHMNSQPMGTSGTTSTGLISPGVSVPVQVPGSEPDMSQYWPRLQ
How it was run: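 HepG2 cells transiently transfected with cis-promoter-driven multiplexed reporter units sensing endogenous transcription factor activity; 24 h chemical exposure. Reporter mRNA quantified by RT-PCR, 6-FAM labelling, HpaI digestion and capillary electrophoresis; bidirectional fit versus DMSO baseline.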

[3] = ATG_PXRE_CIS: Attagene CIS-FACTORIAL HepG2 Assay for human Pregnane X Receptor Element (PXRE) (AID 2282957); conditions: HepG2 Attagene CIS-FACTORIAL PXRE reporter, mRNA; actives raise or lower the signal
How it was run: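 HepG2 cells transiently transfected with cis-element-driven multiplexed reporter units; after 24 h chemical exposure, reporter mRNA measured by RT-PCR, 6-FAM labelling, HpaI digestion and capillary electrophoresis. Bidirectional fitting relative to DMSO.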

[4] = ATG_Sox_CIS: Attagene CIS-FACTORIAL HepG2 Assay for human SRY-box transcription factor (SOX) (AID 2282960); conditions: HepG2 Attagene cis-factorial SOX reporter, mRNA; actives raise or lower the signal
How it was run: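 Measures mRNA induction of a SOX1-associated reporter in HepG2 after 24 h dosing. Fluorescently labelled RT-PCR fragments are separated by capillary electrophoresis, and gain or loss relative to DMSO control is fitted.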

[5] = target: Transcription factor Sp1 (Homo sapiens) (UniProt P08047); experiment: ATG_Sp1_CIS: Attagene CIS-FACTORIAL HepG2 Assay for human Specificity Protein 1 (Sp1) (AID 2282961); conditions: HepG2 Sp1 cis-reporter transcription, actives raise or lower the signal
Transcription factor Sp1 (Homo sapiens), sequence (P08047 whole entry, looked up): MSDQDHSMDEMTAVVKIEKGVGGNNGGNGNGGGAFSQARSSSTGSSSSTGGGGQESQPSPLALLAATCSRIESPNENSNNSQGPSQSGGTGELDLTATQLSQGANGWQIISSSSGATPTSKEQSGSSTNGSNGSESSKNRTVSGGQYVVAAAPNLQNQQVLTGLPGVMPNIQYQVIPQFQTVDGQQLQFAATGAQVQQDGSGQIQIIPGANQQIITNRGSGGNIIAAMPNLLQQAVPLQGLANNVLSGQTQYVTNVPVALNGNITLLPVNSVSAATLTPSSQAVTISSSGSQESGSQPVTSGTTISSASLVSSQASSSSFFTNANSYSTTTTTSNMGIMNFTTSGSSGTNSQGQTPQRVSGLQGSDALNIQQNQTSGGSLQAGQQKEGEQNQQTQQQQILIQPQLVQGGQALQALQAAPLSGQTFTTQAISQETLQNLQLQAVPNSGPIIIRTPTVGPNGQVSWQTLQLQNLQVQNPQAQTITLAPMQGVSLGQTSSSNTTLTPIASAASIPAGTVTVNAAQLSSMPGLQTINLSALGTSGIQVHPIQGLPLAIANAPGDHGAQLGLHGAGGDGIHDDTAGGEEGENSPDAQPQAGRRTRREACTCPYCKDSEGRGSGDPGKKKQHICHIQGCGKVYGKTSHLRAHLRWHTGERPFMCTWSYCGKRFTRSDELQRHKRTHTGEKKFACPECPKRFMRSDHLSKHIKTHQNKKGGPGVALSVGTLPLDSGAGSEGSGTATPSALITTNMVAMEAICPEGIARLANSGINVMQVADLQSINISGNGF
How it was run: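 Cells: HepG2, transiently transfected with cis-regulated multiplexed reporters. Exposure: 24 h. Detection: reporter transcripts amplified, fluorescently labeled, restriction-digested and sized by capillary electrophoresis. Analysis: bidirectional fit relative to DMSO.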

[6] = ATG_SREBP_CIS: Attagene CIS-FACTORIAL HepG2 Assay for human Sterol Regulatory Element Binding (SREBP) (AID 2282962); conditions: HepG2 Attagene cis-factorial SREBP reporter, mRNA; actives raise or lower the signal
How it was run: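 HepG2 cells transiently transfected with multiplexed cis-promoter reporter units sensing endogenous transcription factors; reporter mRNA measured 24 h after dosing by RT-PCR, 6-FAM labeling, HpaI digestion and capillary electrophoresis. Bidirectional fit versus DMSO.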

[7] = target: Signal transducer and activator of transcription 3 (Homo sapiens) (UniProt P40763); experiment: ATG_STAT3_CIS: Attagene CIS-FACTORIAL HepG2 Assay for human Signal Transducer and Activator of Transcription 3 (STAT3) (AID 2282963); conditions: HepG2, Attagene cis-factorial STAT3 reporter transcription; actives raise or lower the signal
Signal transducer and activator of transcription 3 (Homo sapiens), sequence (P40763 whole entry, looked up): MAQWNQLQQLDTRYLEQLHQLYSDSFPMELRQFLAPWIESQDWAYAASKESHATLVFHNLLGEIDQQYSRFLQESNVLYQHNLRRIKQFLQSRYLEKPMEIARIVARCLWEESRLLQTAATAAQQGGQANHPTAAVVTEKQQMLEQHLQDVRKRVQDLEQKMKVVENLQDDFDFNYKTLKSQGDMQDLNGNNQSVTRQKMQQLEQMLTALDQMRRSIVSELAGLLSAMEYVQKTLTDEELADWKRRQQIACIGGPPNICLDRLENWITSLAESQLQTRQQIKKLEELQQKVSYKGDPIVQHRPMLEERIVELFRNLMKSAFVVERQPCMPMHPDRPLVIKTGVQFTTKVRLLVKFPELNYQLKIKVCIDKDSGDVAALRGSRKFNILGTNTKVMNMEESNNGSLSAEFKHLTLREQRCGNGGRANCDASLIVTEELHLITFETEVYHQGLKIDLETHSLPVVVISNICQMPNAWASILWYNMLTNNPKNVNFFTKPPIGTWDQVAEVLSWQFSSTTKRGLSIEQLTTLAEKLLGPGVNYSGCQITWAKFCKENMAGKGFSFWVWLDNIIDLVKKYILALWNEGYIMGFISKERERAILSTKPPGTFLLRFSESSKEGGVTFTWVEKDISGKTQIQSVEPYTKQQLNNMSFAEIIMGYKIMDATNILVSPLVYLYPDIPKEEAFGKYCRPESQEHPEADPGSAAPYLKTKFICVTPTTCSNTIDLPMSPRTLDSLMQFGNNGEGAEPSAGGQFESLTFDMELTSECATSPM
How it was run: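 HepG2 cells transiently transfected with cis-element-driven multiple reporter transcription units; after 24 h chemical exposure, reporter mRNA measured by RT-PCR, 6-FAM primer-extension labelling, HpaI digestion and capillary electrophoresis. Bidirectional fitting versus DMSO baseline.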

[8] = ATG_TA_CIS: Attagene CIS-FACTORIAL HepG2 Assay for human TA Basal Promoter (AID 2282964); conditions: HepG2 Attagene CIS-factorial TA basal promoter reporter; actives raise or lower the signal
How it was run: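 Multiplexed mRNA reporter assay, HepG2, 24 h. Reporter cDNA amplified, 6-FAM primer-extended, HpaI-cut, CE-sized; DMSO = negative control and baseline.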

[9] = ATG_TCF_b_cat_CIS: Attagene CIS-FACTORIAL HepG2 Assay for human T-Cell-Factor with beta-catenin (TCF/b-cat) (AID 2282965); conditions: HepG2 TCF/beta-catenin cis-reporter transcription, actives raise or lower the signal
How it was run: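 HepG2 cells transiently transfected with multiple cis-promoter-regulated reporter transcription units, so endogenous transcription factor activity is measured. Reporter mRNA read 24 hours after dosing by RT-PCR, fluorescent labelling and capillary electrophoresis; bidirectional fitting against DMSO.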

[10] = ATG_TAL_CIS: Attagene CIS-FACTORIAL HepG2 Assay for human TAL Basal Promoter (AID 2282966); conditions: HepG2 Attagene cis-factorial TAL promoter reporter; actives raise or lower the signal;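 further: background control endpoint measuring basal TAL promoter reporter mRNA not a specific factor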
How it was run: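 HepG2 cells transiently transfected with multiplexed cis-promoter reporter units, dosed 24 h. Reporter mRNA quantified by RT-PCR, 6-FAM labelling, HpaI digestion and capillary electrophoresis; TAL basal promoter serves as background control, fitted bidirectionally versus DMSO.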

[11] = target: Nuclear receptor subfamily 1 group I member 3 (Homo sapiens) (UniProt Q14994); experiment: ATG_CAR_TRANS: Attagene TRANS-FACTORIAL HepG2 Assay for human Constitutive Androstane Receptor (CAR) (AID 2282969; active means hit-call score of the fitted dose curve at least 0.9, where 1 is the maximum;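 further: activators raise reporter mRNA above DMSO so AC50 marks induction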); conditions: HepG2 Attagene TRANS-FACTORIAL CAR reporter
Nuclear receptor subfamily 1 group I member 3 (Homo sapiens), sequence (Q14994 whole entry, looked up, the tested form may be a part): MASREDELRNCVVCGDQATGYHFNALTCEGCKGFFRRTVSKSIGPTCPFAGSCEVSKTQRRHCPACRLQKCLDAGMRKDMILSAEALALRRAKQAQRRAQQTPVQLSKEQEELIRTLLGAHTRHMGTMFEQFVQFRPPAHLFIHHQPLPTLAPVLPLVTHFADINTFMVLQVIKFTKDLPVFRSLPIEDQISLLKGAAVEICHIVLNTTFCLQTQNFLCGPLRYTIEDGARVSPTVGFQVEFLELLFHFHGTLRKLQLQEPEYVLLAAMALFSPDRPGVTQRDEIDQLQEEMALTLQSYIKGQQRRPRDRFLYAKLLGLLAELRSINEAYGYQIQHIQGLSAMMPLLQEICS
How it was run: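 HepG2 cells transiently transfected with multiplexed GAL4-UAS reporter units expressing chimeric NR-Gal4 proteins; compound exposure 24 h. Reporter mRNA measured by RT-PCR, 6-FAM labelling, HpaI digestion and capillary electrophoresis; gain-of-signal fitted against DMSO baseline.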

[12] = target: Estrogen receptor (Homo sapiens) (UniProt P03372); experiment: ATG_ERa_TRANS: Attagene TRANS-FACTORIAL HepG2 Assay for human Estrogen Receptor alpha (ERa) (AID 2282970; active means hit-call score of the fitted dose curve at least 0.9, where 1 is the maximum); conditions: HepG2 Attagene TRANS ERa GAL4 reporter, mRNA
Estrogen receptor (Homo sapiens), sequence (P03372 whole entry, looked up, the tested form may be a part): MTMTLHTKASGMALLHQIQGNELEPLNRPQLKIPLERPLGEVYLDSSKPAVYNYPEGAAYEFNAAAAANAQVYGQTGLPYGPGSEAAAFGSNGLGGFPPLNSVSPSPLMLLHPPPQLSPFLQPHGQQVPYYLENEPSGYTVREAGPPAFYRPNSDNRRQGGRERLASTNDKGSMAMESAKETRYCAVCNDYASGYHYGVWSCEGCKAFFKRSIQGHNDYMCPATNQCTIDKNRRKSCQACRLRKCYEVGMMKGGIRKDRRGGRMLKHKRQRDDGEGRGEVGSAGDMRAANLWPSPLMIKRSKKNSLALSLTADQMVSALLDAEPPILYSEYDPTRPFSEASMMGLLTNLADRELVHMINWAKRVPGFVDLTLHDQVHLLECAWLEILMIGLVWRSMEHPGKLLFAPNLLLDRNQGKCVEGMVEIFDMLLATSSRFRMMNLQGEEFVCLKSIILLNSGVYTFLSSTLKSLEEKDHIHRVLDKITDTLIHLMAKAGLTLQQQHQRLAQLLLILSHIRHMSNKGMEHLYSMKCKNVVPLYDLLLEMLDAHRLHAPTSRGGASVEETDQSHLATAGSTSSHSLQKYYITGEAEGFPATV
How it was run: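 HepG2 cells transiently transfected with multiplexed GAL4-UAS reporter units read out chimeric NR-Gal4 activity. After 24 h compound exposure, reporter mRNA was quantified by RT-PCR, 6-FAM labeling, HpaI digestion and capillary electrophoresis, relative to DMSO.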

[13] = target: X-box-binding protein 1 (Homo sapiens) (UniProt P17861); experiment: ATG_Xbp1_CIS: Attagene CIS-FACTORIAL HepG2 Assay for human X-box Binding Protein 1 (XBP1) (AID 2282972); conditions: HepG2 XBP1 cis-element reporter, Attagene multiplex; actives raise or lower the signal
X-box-binding protein 1 (Homo sapiens), sequence (P17861 whole entry, looked up): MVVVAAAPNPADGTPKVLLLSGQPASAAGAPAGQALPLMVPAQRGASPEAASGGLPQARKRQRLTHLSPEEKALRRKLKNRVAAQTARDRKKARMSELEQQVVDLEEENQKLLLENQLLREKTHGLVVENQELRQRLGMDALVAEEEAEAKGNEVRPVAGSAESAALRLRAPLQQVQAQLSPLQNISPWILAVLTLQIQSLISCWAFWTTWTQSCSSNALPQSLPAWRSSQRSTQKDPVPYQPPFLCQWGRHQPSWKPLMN
How it was run: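 HepG2 cells transiently transfected with multiple cis-element reporter units report endogenous TF activity; 24 h exposure, then reporter mRNA measured by RT-PCR, 6-FAM labelling, HpaI digestion and capillary electrophoresis. Bidirectional fitting versus DMSO.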

[14] = ATG_M_19_TRANS: Attagene TRANS-FACTORIAL HepG2 Assay for M19 Transcription Factor (Internal Marker) (AID 2282974; active means hit-call score of the fitted dose curve at least 0.9, where 1 is the maximum); conditions: HepG2 Attagene TRANS-FACTORIAL M19 internal marker reporter
How it was run: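 Reporter mRNA induction was measured in transfected HepG2 cells 24 h after dosing. Endpoint fitted upward relative to DMSO and serves as a background control within the multiplexed TRANS panel.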

[15] = ATG_GAL4_TRANS: Attagene TRANS-FACTORIAL HepG2 Assay for GAL4 (Internal Marker) (AID 2282976; active means hit-call score of the fitted dose curve at least 0.9, where 1 is the maximum); conditions: HepG2 Attagene TRANS GAL4 internal marker reporter
How it was run: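 Background-control readout: GAL4-UAS reporter transcript in transiently transfected HepG2 cells after 24 h compound exposure. Measured by RT-PCR, 6-FAM primer extension, HpaI digest and capillary electrophoresis; gain-of-signal fit versus DMSO.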

[16] = ATG_RORE_CIS: Attagene CIS-FACTORIAL HepG2 Assay for human RAR-related Orphan Receptor Element (RORE) (AID 2282959); conditions: HepG2 Attagene cis-factorial RORE reporter, mRNA; actives raise or lower the signal
How it was run: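 Endogenous factor activity at a cis response element is read as reporter transcript levels in HepG2 cells, 24 h post-dose. Transcripts are quantified by RT-PCR with capillary electrophoresis, and data fitted in both directions against DMSO.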

[17] = ATG_TGFb_CIS: Attagene CIS-FACTORIAL HepG2 Assay for human Transforming Growth Factor (TGF) (AID 2282967); conditions: HepG2 Attagene CIS TGFb reporter, mRNA transcription; actives raise or lower the signal
How it was run: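 Transcript-level reporter readout: HepG2 transfectants, 24 h exposure, RNA to cDNA, reporter-specific PCR, fluorescent primer extension, capillary sizing against ROX standards. Gain- or loss-of-signal relative to DMSO.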

[18] = ATG_VDRE_CIS: Attagene CIS-FACTORIAL HepG2 Assay for human Vitamin D Receptor Element (VDRE) (AID 2282968); conditions: HepG2 VDRE cis-reporter transcription, actives raise or lower the signal
How it was run: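 HepG2 cells transiently transfected with cis-element reporter units, dosed 24 h; reporter mRNA measured by RT-PCR, 6-FAM labeling, HpaI digestion and capillary electrophoresis. Activity fitted bidirectionally against DMSO baseline.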

[19] = ATG_PPRE_CIS: Attagene CIS-FACTORIAL HepG2 Assay for human Peroxisome Proliferator-activated Response Element (PPRE) (AID 2282958); conditions: HepG2 PPRE cis-element reporter, Attagene transcription factor profiling; actives raise or lower the signal
How it was run: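 In this cell-based multiplex, a PPRE cis element drives a reporter sequence in transiently transfected HepG2 cells. Following 24 h treatment, labeled cDNA amplicons are sized and quantified by capillary electrophoresis, with DMSO defining baseline.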

[20] = target: Steroid hormone receptor ERR1 (Homo sapiens) (UniProt P11474); experiment: ATG_ERRa_TRANS: Attagene TRANS-FACTORIAL HepG2 Assay for human Estrogen-Related Receptor alpha (ERRa) (AID 2282971; active means hit-call score of the fitted dose curve at least 0.9, where 1 is the maximum); conditions: HepG2 Attagene TRANS reporter, ERRa transactivation
Steroid hormone receptor ERR1 (Homo sapiens), sequence (P11474 whole entry, looked up, the tested form may be a part): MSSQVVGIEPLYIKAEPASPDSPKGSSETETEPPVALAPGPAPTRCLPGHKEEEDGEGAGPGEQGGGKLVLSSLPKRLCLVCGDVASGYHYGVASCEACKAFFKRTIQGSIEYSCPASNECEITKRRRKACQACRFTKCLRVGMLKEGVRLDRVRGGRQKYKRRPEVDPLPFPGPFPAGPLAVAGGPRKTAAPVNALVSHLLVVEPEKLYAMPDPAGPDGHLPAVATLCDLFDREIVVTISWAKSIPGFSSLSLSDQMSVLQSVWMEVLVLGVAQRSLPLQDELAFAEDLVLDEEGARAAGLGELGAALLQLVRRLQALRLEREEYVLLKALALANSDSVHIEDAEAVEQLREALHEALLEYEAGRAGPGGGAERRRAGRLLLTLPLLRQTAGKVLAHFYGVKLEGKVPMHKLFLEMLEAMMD
How it was run: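 HepG2 cells transiently transfected with GAL4-UAS reporter units and chimeric NR-Gal4 constructs; after 24 hour compound incubation, reporter mRNA quantified by RT-PCR, fluorescent labelling and capillary electrophoresis, gain of signal versus DMSO.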

Measured: AC50

CC1=CCC(=C(C)C)CC1
active: [3] 5.48 µM | [12] 33.3 µM
not listed: [16] | [17] | [18] | [19] | [20]
inactive: all other assays above

CC(C)CCOC(=O)CC(C)C
not listed: [2] | [19] | [20]
inactive: all other assays above

CC(O)COCC(C)O (configuration not stated)
not listed: [1] | [11] | [20]
inactive: all other assays above

CC/C=C\C#N
not listed: [2] | [8] | [12] | [15] | [20]
inactive: all other assays above

CCCCCC#CC(=O)OC
active: [3] 20.2 µM
not listed: [2] | [15] | [20]
inactive: all other assays above

[Na+]
not listed: [11] | [12] | [16] | [17] | [18] | [19] | [20]
inactive: all other assays above

COc1ccc2[nH]cc(CCNC(C)=O)c2c1
not listed: [2] | [9] | [11] | [14] | [20]
inactive: all other assays above

C=CC(C)CCCC(C)(C)O (configuration not stated)
not listed: [2] | [9] | [12] | [14] | [15] | [20]
inactive: all other assays above

Cc1ccc(C(C)(C)O)cc1
not listed: [2] | [5] | [14] | [15] | [20]
inactive: all other assays above

C1CCCNCC1
active: [3] 27.3 µM
not listed: [2] | [12] | [13] | [17] | [18] | [20]
inactive: all other assays above

CC(=O)C1C(=O)C=C(C)OC1=O (configuration not stated)
not listed: [2] | [12] | [15] | [19] | [20]
inactive: all other assays above

CCCCOCCOC(=O)c1ccccc1C(=O)OCCOCCCC
active: [3] 5.46 µM | [18] 11 µM
not listed: [2] | [15] | [20]
inactive: all other assays above

CN1CCc2cccc3c2[C@H]1Cc1ccc(O)c(O)c1-3
active: [3] 1.26 µM | [6] 13.3 µM | [10] 8.44 µM
not listed: [8] | [11] | [14] | [15] | [16] | [19] | [20]
inactive: all other assays above

O=C(O)c1ccc(C(=O)O)c(C(=O)O)c1
not listed: [2] | [5] | [9] | [12] | [14] | [15] | [18]
inactive: all other assays above

C#C[C@]1(O)CC[C@H]2[C@@H]3CCc4cc(O)ccc4[C@H]3CC[C@@]21C
active: [3] 3.19 µM [middle of 4 runs] | [16] 67.3 µM and 60.7 µM and 26.4 µM | [4] 130 µM and 54.9 µM | [5] 169 µM and 44.8 µM | [7] 68 µM and 155 µM | [10] 152 µM and 78.2 µM | [17] 100 µM | [13] 59.6 µM [middle of 4 runs]
inactive: [2] | [3] | [19] | [16] | [4] | [5] | [6] | [7] | [10] | [17] | [13] | [14] | [15]

Nc1ccn([C@H]2CC[C@@H](CO)O2)c(=O)n1
not listed: [1] | [11] | [12] | [14] | [15] | [17] | [18] | [20]
inactive: all other assays above

CCOCC(C)O (configuration not stated)
active: [3] 45.3 µM
not listed: [1] | [8] | [9] | [11] | [15]
inactive: all other assays above

CCCCCCCC1CCCC1=O (configuration not stated)
active: [3] 27.9 µM
not listed: [1] | [11] | [13] | [14] | [18] | [20]
inactive: all other assays above
